Measurements reported in PubChem BioAssay AID748 (Sanford-Burnham Center for Chemical Genomics, 2007).
Hit rate of the full screen: of about 96,000 compounds, about 100 (0.1%) were called active. Shown is part of a subset that was picked to be rich in actives. Potency and affinity values are given separately. Unmarked numbers belong to inactive results.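 The calls were made as follows: active = displacement above 50% at 20 µM plus a fluorescence interference ratio under 1.5; inactive = the rest.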

What follows are compounds tested against Bcl-2-like protein 10 (Homo sapiens) (UniProt Q9HD36) (assay: Bcl-B/TR3 peptide binding disruption – biochemical, fluorescence polarization, FITC-TR3 peptide, selectivity assay for Bfl-1 inhibitor project, primary screen (AID 748;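 also: plate controls were wells without compound for no effect and wells lacking Bcl-B protein for full effect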)). Details: FP displacement of FITC-TR3 peptide from Bcl-B; at 20 µM; active compounds read high.
`Cc1ccc(C(C(=O)NCc2ccco2)N(C(=O)Cn2nnc3ccccc32)c2ccccc2)o1` (stereo unspecified) was tested, and the displacement was 2.5%.
`CCOC(=O)N1CCC(NC(=O)C2CCCN(C(=O)N3CCOc4ccccc43)C2)CC1` (stereo unspecified) showed a displacement of 3.1%.
In the case of `Cc1ccc(S(=O)(=O)NNC(=O)C2Cc3c(ccc4ccccc34)O2)cc1` (stereo unspecified), the displacement is reported as -1.6%.
With `CCCCC(=O)Nc1ccc(NC(=O)CCCC)nc1` the displacement was -8.6%.
`NC(=O)c1cc(Cc2ccccc2)sc1NC(=O)c1ccco1` was tested, and the displacement was 0%.
`CC1(C)CC(NC(=O)c2coc(=O)c(Br)c2)CC(C)(C)N1` showed a displacement of 6.4%.
With `COC(=O)c1ccccc1OCC(=O)NC1CCCCC1` the displacement was -0.5%.
`Cn1c(N2CCN(C(=O)NCc3ccccc3)CC2)nc2ccccc21` gave a displacement of 6.9%.
In the case of `Cc1ccc(NC(=O)CCc2ccc(S(=O)(=O)N3CCOCC3)cc2)c(C)c1`, the displacement is reported as 13.6%.
`Nc1csnc1C(=O)O` gave a displacement of 1.9%.
Compound `CCCSc1nc(N)c2c3c(sc2n1)CN(C)CC3` has a displacement of 26.6%.
With `Cc1cc(C(=O)O)c(C)n1-c1ccccc1` the displacement was -1%.
For `CC1CN(S(=O)(=O)c2cccc(C(=O)OCc3cc(=O)oc4cc(O)ccc34)c2)CC(C)O1` (stereo unspecified), the displacement was 16.7%.
`O=C(CN1C(=O)C2CC=CCC2C1=O)Nc1nc2ccccc2[nH]1` (stereo unspecified) gave a displacement of 7.6%.
For `CCn1c(NN)nc2sc3c(c2c1=O)CCC3`, the displacement was -124%.
With `CC(C)(C)c1nnc2sc(SCCN3C(=O)c4ccccc4C3=O)nn2c1=O` the displacement was 2.7%.
For `CCc1nnc(SCC(=O)Nc2ccccc2)nc1CC`, the displacement was -1.5%.
Work on `COc1ccc(/C=N/NC(=O)COc2ccccc2-c2ccccc2)cc1` yielded a displacement of -6.4%.
With `CC(=O)Nc1nnc(SCC(=O)NCCOc2ccccc2)s1` the displacement was -9.4%.
`Cc1ccccc1C1CC(=O)NC2=C1C(=O)CCC2` (stereo unspecified) gave a displacement of -1.2%.
`COc1cccc(OCC(=O)NC2CCCCC2)c1` showed a displacement of -1.4%.
For `O=[N+]([O-])c1cc(/C=N\Nc2nccs2)ccc1O`, the displacement was 107% (active).
In the case of `O=C(C1CCCN(Cc2ccncc2)C1)N1CCc2ccccc2C1` (stereo unspecified), the displacement is reported as -14.9%.
`O=C(Nc1ccc(N2CCCC2)cc1)C(Cl)c1ccccc1` (stereo unspecified) gave a displacement of -13.8%.
`c1ccc2c(c1)nnn2Cc1nnc2sc(-c3ccncc3)nn12` showed a displacement of -19.6%.
For `Cc1ccc(NS(=O)(=O)c2ccc(C(=O)N3CCN(c4ccccn4)CC3)cc2)cc1`, the displacement was 3.6%.
